# Screens (PubChem BioAssay)
# Pol beta inh – DNA polymerase beta (human) inhibition | Pol beta primer extension/strand displacement, fluorescence kinetic | Potency, µM (highest dose often 114 µM), hits mostly inhibitors | actives 1.3% (n = 340,000) | AID 485314
#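 Homogeneous kinetic assay of primer extension and strand displacement by 10 nM Pol beta, preincubated 15 min at room temperature with compound before 50 nM substrate (final) was added. Read at 0 and 10 min; four-parameter Hill fit.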
# POLH inh – inhibitors of human DNA polymerase eta. Q9Y253. recombinant Pol eta, fluorescent DNA replication assay. Potency, µM (top dose mostly 114 µM), most hits filed as inhibitors. actives 1.2% (n = 390,000). AID 588591
#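 Pol eta (10 nM) was preincubated with compounds for 15 min at room temperature, after which fluorescent replication substrate (50 nM final) was added to start the reaction. Fluorescence was read kinetically at 0 and 10 min.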
# PI5P4Ka inh – blocks human PI5P4K alpha kinase activity; P48426; PI5P4Kalpha enzyme, ADP-Glo luminescence, 60 min; active compounds read low; max response, %; actives 1.2% (n = 330,000); AID 652105; active means max response of -50% or lower; inconclusive means between -30% and -50%; inactive means -30% or higher; further: value at the top dose of about 77 µM
#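 Controls without substrate or without enzyme flank wells where PI5P4Kalpha converts substrate using 5 microM ATP (final). Incubation lasts 60 minutes at room temperature; ADP formed is read by ADP-Glo luminescence.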
# POLK inh – DNA polymerase kappa (human) inhibition | purified Pol kappa, fluorescent DNA synthesis assay, 10 min | Potency, µM (doses to about 107 µM), actives largely listed as inhibitors | actives 0.53% (n = 400,000) | AID 588579
#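 Inhibition of 10 nM Pol kappa is measured by a fluorescent read-out at 0 and 10 min following addition of 50 nM substrate (final), with a 15-min room-temperature compound preincubation.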
# WRN helicase inh – WRN helicase (human) inhibition; actives 0.46% (n = 360,000); Potency, µM (highest dose often 114 µM), usual class: inhibitors; WRN helicase unwinding, fluorescent forked duplex, kinetic; Q14191; further: nearly all actives have a fitted effect of over 55% in size
#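 Fluorescence dequenching readout, ex 525 nm/em 598 nm, kinetic mode: forked duplex DNA (100 nM final) with adjacent fluorophore and quencher unwound by WRN (20 nM final) with 2 mM ATP. Compound preincubation 15 min, room temperature.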
# POLI inh – inhibitors of human DNA polymerase iota; Q9UNA4; Pol iota fluorescent replication assay, 10 min; Potency, µM (top dose mostly 115 µM), hits mostly inhibitors; actives 1% (n = 390,000)
#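 Fluorescent replication assay read twice, at 0 min and 10 min after adding 50 nM (final) substrate. Enzyme (10 nM) and compounds were first incubated 15 min at room temperature; enzyme-free buffer wells were negative controls.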
# A number is an active result; . = inactive; ? = inconclusive; / = no result given; [ ] = remark or other dose. This is a sample that favours compounds with a hit; in the whole collection about 2.8% have one here. Unless noted, the call rests on the fitted dose curve; in most records, active means well fitted curve in the direction sought with a large enough effect; inconclusive means small, poorly fitted or top-dose-only effect, or another doubt; inactive means no such curve, though single readings can be large; an effect the other way counts as inactive or inconclusive.
SMILES,Pol beta inh,POLH inh,PI5P4Ka inh,POLK inh,WRN helicase inh,POLI inh
CS(=O)(=O)c1ccc(C(=O)OCC(=O)NC(=O)NC2CCCCC2)cc1[N+](=O)[O-],/,/,/,.,/,.
CCN1/C(=C/c2ccc3cc(C)ccc3[n+]2CC)Sc2ccccc21,?,?,.,.,?,?
CCOC(=O)c1c(NC(=O)CSc2nc(-c3ccc(OC)cc3)cc(C(F)(F)F)n2)sc(C)c1C,?,.,/,.,/,.
CCOC(=O)C(C)N1C(=O)S/C(=C/c2cc(C)n(-c3ccccn3)c2C)C1=O (stereo unspecified),.,.,.,89µM,.,.
COc1cc(/C=C2\Oc3cc(O)ccc3C2=O)ccc1O,?,.,-61,.,?,?
COC(=O)C[C@H]1c2ccccc2S(=O)(=O)N1c1ccc(N(C)C)cc1,/,/,/,.,/,.
CCc1cc(Cn2nc(-c3ccccc3)cc2C(=O)NCc2cccs2)on1,/,.,.,.,.,.
C[C@H]1O[C@@H](n2cc(F)c(=O)[nH]c2=O)[C@H](O)[C@H]1O,/,/,/,.,/,/
COc1ccc(C)cc1S(=O)(=O)N1CCOCC1,.,.,.,.,.,.
Cc1nc(-c2cccc(NC(=O)C(C)Oc3ccccc3)c2)cs1 (stereo unspecified),.,28µM,.,.,.,?
CCC(C)/C=C/C1=CC2=C(Cl)C(=O)C3(C)OC(=O)C(C(=O)C(C)C(C)O)C3C2=CO1 (stereo unspecified),22µM,?,?,79µM,.[11.6 µM],?
COC(=O)c1ccccc1NC(=O)Cn1nc(C(F)(F)F)c2c1CCCC2,?,.,/,.,/,.
Cn1c(-c2ccc3nc(N)sc3c2)nc2cc(N)ccc21,20µM,?,.,71µM,?,32µM
COc1ccc(Cl)cc1NC(=O)CN(C)C1CCCCC1,?,.,.,.,.,.
CCOc1ccc(C(c2c(C)[nH]n(-c3ccccc3)c2=O)c2c(C)[nH]n(-c3ccccc3)c2=O)cc1OC,.,.,/,.,/,0.71µM
COc1cc(C(=O)O)ccc1OC(C)=O,.,.,/,.,.,89.1µM
Cc1c(F)cccc1Cn1cnc2c(cnn2C(C)(C)C)c1=O,/,/,/,.,/,.
CC(C)(C)c1cc(C(=O)O)n(Cc2ccc(Cl)cc2Cl)n1,.,.,.,.,.,.
COc1ccc(C(=O)COC(=O)c2ccc(Cl)nc2)c(OC)c1,/,?,?,.,.,40µM
COc1cccc(=O)c2c(C)n(-c3ccc(C(=O)O)cc3)c(C)c12,16µM,13µM,.,50µM,?,16µM
O=c1[nH]c(=S)[nH]cc1S(=O)(=O)c1cccc(Cl)c1,.,.,-57,.,.[11.6 µM],.
CCSc1nnc(NC(=O)C2CCCCC2)s1,.,.,.,.,.,.
O=C(Cn1nc(-c2ccccc2)c2ccccc2c1=O)Nc1ccc(F)cc1,.,.,.,.,?,.
Cc1cc(C)nc(Nc2nc3ccccc3o2)n1,.,.,.,.,.,.
CCOc1ccc(NC(=O)CSc2nc(N)c(-c3ccccc3)c(=O)[nH]2)cc1,.,.,.,.,.,.
SMILES,Pol beta inh,POLH inh,PI5P4Ka inh,POLK inh,WRN helicase inh,POLI inh
COc1ccc(OCC(O)CNC(=O)Nc2cc(F)ccc2C)cc1 (stereo unspecified),.,.,.,.,.,.
CC1(C)OC(=O)C(=CNc2cccc(O)c2)C(=O)O1,.,.,/,.,.,.
CC(C)CSC1=NSC2=NC(=O)/C(=C\c3ccccc3)C(=N)N12,.,.,.,.,.[11.6 µM],?
Cc1c(C(=O)O)sc2nc(/C=C/c3cccc(F)c3)[nH]c(=O)c12,45µM,79µM,-55,.,.[11.6 µM],.
O=C(NCc1ccc(Cl)cc1)C1CCCN(c2nc3ccccc3n3cccc23)C1 (stereo unspecified),.,.,/,.,/,.
O=C(O)COc1ccccc1/C=C1\SC(=Nc2ccc(F)cc2)N(c2ccc(F)cc2)C1=O,.,56.2µM,.,.,.[11.6 µM],.
Cc1c(Br)c(O)c(Br)c(O)c1/C=N/n1c(-c2ccccc2)n[nH]c1=S,50.1µM,3.16µM,-83.0,35.5µM,44.7µM,7.94µM
